Measured values: PubChem BioAssay (NCI)
About 83,000 compounds went through this panel and 20% of them were active in at least one assay; those are over-represented in the sample as a whole.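 Each cell line was grown in a 96-well plate and treated with one concentration of compound for 48 hours. Values below 10 were considered active.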 Active and inactive are the calls of the source.

Each molecule was assayed on HOP-62 NSCLC (assay: NCI-60 one-dose screen, 48 h (100 = growth as untreated, 0 = no growth, -100 = all killed)). Details: 10 µM unless noted.

| Compound | growth |
| --- | --- |
| COc1cc(/C=C/C(=O)c2ccc(N3CCN(C)CC3)cc2)ccc1F | 86.4% (inactive) |
| O=C(Nc1cccc(-c2nc(-c3ccc(NC(=O)c4cccnc4)cc3Cl)no2)c1)Nc1ccc(NC(=O)C2CC2)c(C(F)(F)F)c1 | -47.8% (active) |
| CCNC(=O)Oc1ccc(/C(=C(/C)c2ccc(Cl)cc2)c2ccc(OCCN3CCCC3)cc2)cc1 | 97% (inactive) |
| CS(=O)c1nccc(-c2c(-c3ccc(F)c(OCc4ccc(F)cc4)c3)nc3sccn23)n1 (stereo not drawn) | 100% (inactive) |
| CN1CCN(c2ccc(NC(=O)Nc3ccc4c(ccn4-c4cccc(C(N)=O)n4)c3)cc2C(F)(F)F)CC1 | 63.2% (inactive) |
| O=c1oc2ccc(-c3ccc(F)cc3F)cc2c(=O)n1-c1ccc(F)c(F)c1 | 17.6% (inactive) |
| N#Cc1c(NC(=O)c2ccc(F)c(Cl)c2)sc2c1CCC(=O)C2 | 8.63% (active) |
| CC(C)SC1=NC(=C(C(=N1)NC2=ClC=CC=C2)C#N)C3=CC=CC=C3 | 72.9% (inactive) |
| CCOC(=O)c1c(NCC(=O)Nc2cccc(Cl)c2)sc2c1CCCC2 | 78.6% (inactive) |
| COc1ccc([C@H]2[C@H](O)C(=O)N2c2cc(OC)c(OC)c(OC)c2)cc1 | 26.2% (inactive) |
| O=c1[nH]c2cc(Cl)ccc2n1C1CCN(c2ccc3nnc(Cl)n3n2)CC1 | 95.4% (inactive) |
| O=C1[C@@H]2Cc3c([nH]c4ccccc34)[C@H](c3c(Cl)cccc3Cl)N2C(=O)CN1C1CCN(Cc2ccccc2)CC1 | 81.3% (inactive) |
| CS(=O)(=O)c1ccc2c(c1)c1c(n2Cc2ccc(Cl)cc2)CCCC1 | 75.8% (inactive) |
| O=C(CCCCCCN1CC(=O)N2[C@@H](c3ccc(Cl)c(F)c3)c3[nH]c4ccccc4c3C[C@H]2C1=O)NO | 78.8% (inactive) |
| O=C(c1ccc(O)cc1)[C@@H]1[C@@H]2CCCN2[C@@]2(C(=O)N(C(=O)c3ccc(F)cc3)c3ccccc32)[C@H]1c1ccc(F)cc1 | 97.4% (inactive) |
| COc1cc(-c2nc(SCc3ccc(C)cc3)[nH]c(=O)c2C#N)ccc1OCc1ccccc1 | 104% (inactive) |
| CN(C)C(=O)c1ccccc1-n1cnc2ccccc2c1=O | 112% (inactive) |
| CCN1C(=O)N(CC)C2SC(N/N=C/c3ccccc3)=NC21 (stereo not drawn) | 38.3% (inactive) |
| CCOC(=O)Nc1ccc(-c2nc(-c3cccc(O)c3)c(-c3ccnc(Br)c3)[nH]2)cc1 | 25.2% (inactive) |

| Compound | growth |
| --- | --- |
| O=C1c2c(c3c4cc(Br)ccc4[nH]c3c3ccc4ccccc4c23)C(=O)N1CCN1CCCCC1 | 33.8% (inactive) |
| CN(C)CCn1c2ccc(N)cc2c2nc3ccccc3nc21 | 31.5% (inactive) |
| COc1ccc(-c2cc(-c3cccc4ccccc34)n3c(n2)nc2ccccc23)cc1 | 26% (inactive) |
| Nc1c(C(=O)c2ccccc2)sc2nc(-c3cnccn3)cc(-c3cccs3)c12 | 97.6% (inactive) |
| CCOC(=O)c1c(Nc2ccccc2)nn2c(-c3ccc(OC)c(OC)c3)ccnc12 | 72.7% (inactive) |
| O=C(COc1ccc(C2SCC(=O)N2c2ccccc2)cc1)c1ccccc1 (stereo not drawn) | 95.6% (inactive) |
| CCn1c2ccc(/C=N/OCCCN(C)C)cc2c2cc(/C=N/OCCCN(C)C)ccc21 | 62.5% (inactive) |
| N/C(=N\OC(=O)CSc1nc2ccccc2s1)c1ccc2ccccc2c1 | 92% (inactive) |
| COc1ccc(-c2nc3cc(Cl)c(Cl)cc3n2CC(=O)N=Nc2c(O)[nH]c3ccc(Br)cc23)cc1 | -50.2% (active) |
| Oc1ccc(-c2nnc(SCc3ccc(O)c4ncccc34)o2)cc1 | 13.9% (inactive) |
| CC1=CC(=O)CC(C)(C)[C@@]1(O)/C=C/C(C)=C\C(=O)O | -41.6% (active) |
| O=C(N/N=C\c1ccc(Cl)cc1)c1ccc2nc(-c3ccc(Br)cc3)[nH]c2c1 | -42.5% (active) |
| CS(=O)(=O)c1nccc(-c2c(-c3ccc(F)c(OCc4ccccc4)c3)nc3sccn23)n1 | 105% (inactive) |
| C=CCn1c(SCC(=O)Nc2ccc(OC)cc2)nnc1-c1ccc(Cl)cc1 | 101% (inactive) |
| CN1C(=O)N(C)C2Nn3c(s/c(=C\c4ccccn4)c3=O)=NC21 (stereo not drawn) | 100% (inactive) |
| Oc1ccc(-c2nnc(SCc3ccc(O)c4ncccc34)n2-c2ccccc2)cc1 | 19.3% (inactive) |
| Fc1ccccc1/C=C(/C1=NCCN1)n1cnc2ccccc21 | 106% (inactive) |
| COc1cnc2c(c1)C(=O)c1c-2n(CCCn2ccnc2)c(=O)c2cc(OC)c(OC)cc12 | -47.5% (active) |
| CC[C@@](C)(NC(=O)C(C)(C)NC(=O)[C@@H](NC(=O)[C@@H]1CCCN1C(=O)C(C)(C)NC(=O)[C@H](CC(C)C)NC(=O)CNC(=O)C(C)(C)NC(=O)[C@@H](NC(=O)C(C)(C)NC(=O)[C@H](CCC(N)=O)NC(=O)[C@H](C)NC(=O)C(C)(C)NC(=O)[C@H](C)NC(=O)C(C)(C)NC(=O)[C@H](C)NC(=O)C(C)(C)NC(C)=O)C(C)C)C(C)C)C(=O)N[C@@H](CCC(N)=O)C(=O)N[C@@H](CCC(N)=O)C(=O)N[C@H](CO)CC1CCCCC1 | 47.2% [5 µM] (inactive) |
